Experimental findings from PubChem BioAssay are described below.

Values without a mark were called inactive. For some of these results: Results with a measured potency or affinity are listed apart. The source made the active and inactive calls. Unless noted, how the calls were made is not given here.

Test [1] can be described thus: antimalarial activity against Dd2 strain (AID 2302;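 active means growth inhibition above 50% at the single 2 µM test dose, taken to imply half-maximal potency below 2 µM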;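 further: 0% = DMSO untreated growth and 100% = chloroquine plus artemisinin killed control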). The conditions noted are these: P. falciparum Dd2 in RBCs, LDH growth readout, 72 h; at 2 µM; active compounds read high.
Test [2] in a line: human hepatoma cell viability loss – ATP luminescence, cytotoxicity control for P. falciparum antimalarial project, primary screen (AID 2303;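 active means inhibition above 50%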;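 further: 0% = DMSO wells and 100% = digitonin-killed cells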). The conditions noted are these: HepG2 viability, 24-48 h, at 10 µM, active compounds read high.
The target in test [3] is L-lactate dehydrogenase (Plasmodium falciparum (isolate CDC / Honduras)) (UniProt Q27743). Put plainly: PfLDH activity inhibition – cell lysate, 3D7 strain, counter-screen for P. falciparum growth inhibition project (AID 2304).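 Further: 0% = vehicle and 100% = reference inhibitor.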 As to conditions: P. falciparum 3D7 crude extract, LDH APAD/NBT absorbance; at 2 µM; active compounds read high. In general terms: Counterscreens check selectivity or assay interference.
Chain of L-lactate dehydrogenase (Plasmodium falciparum (isolate CDC / Honduras)) (Q27743 whole entry, looked up): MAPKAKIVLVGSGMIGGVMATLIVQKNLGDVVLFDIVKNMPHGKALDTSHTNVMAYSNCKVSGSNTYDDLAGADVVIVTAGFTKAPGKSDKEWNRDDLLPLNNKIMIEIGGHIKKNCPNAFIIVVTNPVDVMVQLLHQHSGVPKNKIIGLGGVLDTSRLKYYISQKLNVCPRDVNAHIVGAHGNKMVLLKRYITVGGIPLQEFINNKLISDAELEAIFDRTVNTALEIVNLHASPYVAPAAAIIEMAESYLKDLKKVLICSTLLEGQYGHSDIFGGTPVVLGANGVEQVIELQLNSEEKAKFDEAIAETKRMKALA

The nature of test [4]: inhibition of 3D7 malaria parasite growth – strain 3D7 (AID 2306).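 Further: 0% = DMSO wells and 100% = chloroquine plus artemisinin control wells.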 As to conditions: P. falciparum 3D7 erythrocytic growth, LDH absorbance, 72 h; at 2 µM; active compounds read high.
For test [5], the target named is Calcium-dependent protein kinase 1 (Plasmodium falciparum (isolate 3D7)) (UniProt P62344). Put plainly: PfCDPK1 kinase inhibitors, biochemical, TCAMS library (AID 1159585; cut-off not given, nearly all actives have IC50 up to about 0.98 µM;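 further: inhibitors leave more ATP so luminescence rises with inhibition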). As to conditions: recombinant PfCDPK1, Kinase-Glo ATP depletion luminescence.
Chain of Calcium-dependent protein kinase 1 (Plasmodium falciparum (isolate 3D7)) (P62344 whole entry, looked up): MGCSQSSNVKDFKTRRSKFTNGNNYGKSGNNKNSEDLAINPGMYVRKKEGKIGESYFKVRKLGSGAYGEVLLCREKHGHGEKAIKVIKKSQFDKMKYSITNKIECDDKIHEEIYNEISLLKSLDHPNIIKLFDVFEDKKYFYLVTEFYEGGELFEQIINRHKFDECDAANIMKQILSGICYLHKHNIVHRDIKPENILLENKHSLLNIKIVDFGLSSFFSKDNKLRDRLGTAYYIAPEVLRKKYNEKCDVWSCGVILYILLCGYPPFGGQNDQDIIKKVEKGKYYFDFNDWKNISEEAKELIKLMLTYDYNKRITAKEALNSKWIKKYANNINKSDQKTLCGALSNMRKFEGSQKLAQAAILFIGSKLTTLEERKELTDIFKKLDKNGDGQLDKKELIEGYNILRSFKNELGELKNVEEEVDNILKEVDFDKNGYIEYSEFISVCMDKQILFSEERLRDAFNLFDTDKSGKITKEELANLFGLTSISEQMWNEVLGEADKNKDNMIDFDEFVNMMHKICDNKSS
Test [6] has as its target Plasmodium falciparum protein kinase 6 (PK6, PF3D7_1337100) (UniProt Q8IDW1). Put plainly: PfPK6 kinase inhibitors, biochemical, TCAMS library (AID 1159586). The conditions noted are these: recombinant PfPK6, Kinase-Glo ATP depletion luminescence.
Test [7] addresses Protein kinase 7 (PK7), Plasmodium falciparum 3D7 (PF3D7_0213400) (UniProt Q7YTF7). Put plainly: inhibition of Plasmodium PK7 catalytic activity – biochemical, TCAMS antimalarial set, Kinase-Glo luminescence (AID 1159587). The conditions noted are these: recombinant PfPK7, Kinase-Glo ATP depletion luminescence. (Kinase-Glo measures the ATP left after a reaction by luminescence.)
Test [8] deals with Calcium-dependent protein kinase 4 (Plasmodium falciparum (isolate 3D7)) (UniProt Q8IBS5). Put plainly: PfCDPK4 kinase inhibitors, biochemical, TCAMS library (AID 1159588; cut-off not given, nearly all actives have IC50 up to about 0.91 µM). As to conditions: recombinant PfCDPK4, Kinase-Glo ATP depletion luminescence.
Chain of Calcium-dependent protein kinase 4 (Plasmodium falciparum (isolate 3D7)) (Q8IBS5 whole entry, looked up): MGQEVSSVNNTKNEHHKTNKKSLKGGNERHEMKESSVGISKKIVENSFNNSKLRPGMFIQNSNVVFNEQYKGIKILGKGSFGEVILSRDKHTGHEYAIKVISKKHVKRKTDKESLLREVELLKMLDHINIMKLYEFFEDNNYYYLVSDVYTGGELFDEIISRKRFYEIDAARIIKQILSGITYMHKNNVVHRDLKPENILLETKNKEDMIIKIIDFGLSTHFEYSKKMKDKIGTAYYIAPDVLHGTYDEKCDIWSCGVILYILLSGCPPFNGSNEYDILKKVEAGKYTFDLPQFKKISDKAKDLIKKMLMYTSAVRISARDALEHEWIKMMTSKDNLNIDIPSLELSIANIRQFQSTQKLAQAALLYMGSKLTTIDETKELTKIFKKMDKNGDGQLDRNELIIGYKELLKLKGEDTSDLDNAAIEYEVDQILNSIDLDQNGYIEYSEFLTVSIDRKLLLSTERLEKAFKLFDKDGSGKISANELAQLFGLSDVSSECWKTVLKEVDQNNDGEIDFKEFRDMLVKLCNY

Broadly, the inhibition is the relative decrease from the control value, in per cent.

Chain of Protein kinase 7 (PK7), Plasmodium falciparum 3D7 (PF3D7_0213400) (Q7YTF7 1-343): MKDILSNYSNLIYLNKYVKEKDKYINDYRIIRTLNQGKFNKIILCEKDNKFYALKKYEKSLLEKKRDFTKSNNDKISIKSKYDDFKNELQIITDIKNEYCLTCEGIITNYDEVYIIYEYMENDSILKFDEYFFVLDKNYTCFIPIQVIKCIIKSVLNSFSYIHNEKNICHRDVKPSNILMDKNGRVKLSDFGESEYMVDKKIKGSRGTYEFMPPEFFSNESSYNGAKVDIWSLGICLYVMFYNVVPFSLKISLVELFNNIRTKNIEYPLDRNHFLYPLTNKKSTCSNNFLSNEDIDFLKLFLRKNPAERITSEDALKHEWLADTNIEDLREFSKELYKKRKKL
Chain of Plasmodium falciparum protein kinase 6 (PK6, PF3D7_1337100) (Q8IDW1 1-305): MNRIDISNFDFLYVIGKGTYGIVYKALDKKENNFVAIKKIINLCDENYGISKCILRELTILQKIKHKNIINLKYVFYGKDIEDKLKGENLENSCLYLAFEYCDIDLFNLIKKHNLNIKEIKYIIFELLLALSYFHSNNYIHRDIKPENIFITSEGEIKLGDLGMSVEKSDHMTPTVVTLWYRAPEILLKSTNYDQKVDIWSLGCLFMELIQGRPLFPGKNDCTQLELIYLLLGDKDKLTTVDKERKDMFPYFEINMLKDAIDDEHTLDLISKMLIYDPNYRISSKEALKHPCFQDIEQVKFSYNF

As to `Cc1ccc(C2CCN(CCCCNC(=O)c3ccc(-c4ccc(C#N)cc4)cc3)CC2)c(O)c1`, the growth inhibition in test [1] is 90% (active); in test [4], 100% (active). Besides, the inhibition in test [2] was 45%; in test [3], -3%. The outcome in test [5], in test [6], in test [7] and in test [8] was inactive.

Consider `Cc1cc(-c2ccc3c(c2)CCN(CCC2CCC(NC(=O)/C=C/c4cccc(F)c4)CC2)CC3)on1` (stereo not given), for which the growth inhibition in test [1] was 19%; in test [4], 95% (active). Also, the values for the inhibition in test [2] and in test [3] were 23% and -10%, respectively. The outcome in test [5], in test [6], in test [7] and in test [8] was inactive.

Turning to `O=C(NC1CCN(Cc2ccc(O)cc2)CC1)c1ccc(Cl)c(Cl)c1`, the growth inhibition in test [1] was 3%; in test [4], 95% (active). Further, the inhibition was 1% in test [2] and 4% in test [3]. The outcome in test [5], in test [6], in test [7] and in test [8] was inactive.

Regarding `CN1CCN(CCCNCc2ccccc2-c2cccc(CNCc3ccc4c(c3)OCO4)c2)CC1`, the figures for the growth inhibition in test [1] and in test [4] were 7% and 102% (active), respectively. In addition, the figures for the inhibition in test [2] and in test [3] were 34% and -1%, respectively. Further, the result in test [5], in test [6], in test [7] and in test [8] was inactive.

With `CN1CCCN(Cc2cccc(-c3ccc(NS(=O)(=O)c4cccc5cccnc45)cc3)c2)CC1`, the growth inhibition was 87% (active) in test [1] and 100% (active) in test [4]. Moreover, the results for the inhibition in test [2] and in test [3] were 44% and 2%, respectively. Further, the outcome in test [5], in test [6], in test [7] and in test [8] was inactive.

As to `CC(C)C[C@H](NC(=O)c1ccc(OCCN2CCOCC2)cc1)C(=O)N[C@H](/C=N/N1CCNC1=O)CCc1ccccc1`, the growth inhibition in test [1] is 94% (active); in test [4] it was 89% (active). Further, the inhibition in test [2] is 1%; in test [3] it was 4%. Further, the outcome in test [5], in test [6], in test [7] and in test [8] was inactive.

For the molecule `CCCN(CC1CC1)c1ncc(-c2ccccc2CNCc2ccccc2O)cn1`, the figures for the growth inhibition in test [1] and in test [4] were 98% (active) and 100% (active), respectively. For the same molecule, the figures for the inhibition in test [2] and in test [3] were 4% and -4%, respectively. Moreover, the outcome in test [5], in test [6], in test [7] and in test [8] was inactive.

With `COc1ccc2ncc(F)c(CCN3CC[C@H](NC(=O)c4ccc5c(n4)NC(=O)CS5)[C@H](O)C3)c2n1`, the growth inhibition in test [1] and in test [4] was 88% (active) each time. Also, the inhibition was 20% in test [2] and 0% in test [3]. Besides, the outcome in test [5], in test [6], in test [7] and in test [8] was inactive.

With `COc1ccc(-c2ccc(NC(=O)c3ccc(Cl)cc3)cc2)cc1CN(C)CCN(C)C`, the growth inhibition in test [1] was 61% (active); in test [4], 97% (active). Further, the inhibition was 37% in test [2] and -2% in test [3]. Further, the outcome in test [5], in test [6], in test [7] and in test [8] was inactive.

Turning to `Cc1cnc(C(=O)Nc2cccc(-c3cccc(-c4nc5c(C)cccc5[nH]4)c3)c2)cn1`, the growth inhibition is 45% in test [1] and 99% (active) in test [4]. Besides, the inhibition in test [2] is 15%; in test [3] it was -1%. Also, the outcome in test [5], in test [6], in test [7] and in test [8] was inactive.

Consider `O=C(Nc1cccc(OC2CCN(Cc3ccc(F)cc3)CC2)c1)c1ccc(C(F)(F)F)cc1`, for which the results for the growth inhibition in test [1] and in test [4] were 6% and 94% (active), respectively. In addition, the inhibition in test [2] is 28%; in test [3] it was 3%. The result in test [5], in test [6], in test [7] and in test [8] was inactive.

Take `CN(c1ccccc1C(=O)Nc1ccccc1Oc1ccccc1)S(=O)(=O)c1ccccc1`: the growth inhibition in test [1] was 80% (active); in test [4], 90% (active). Moreover, the inhibition in test [2] was 2%; in test [3], -2%. The outcome in test [5], in test [6], in test [7] and in test [8] was inactive.

On to `Cc1cccc2c(C(=O)NC3CCN(Cc4ccccc4)CC3)cc(-c3cccnc3)nc12`, for which the figures for the growth inhibition in test [1] and in test [4] were 10% and 81% (active), respectively. In addition, the values for the inhibition in test [2] and in test [3] were 12% and -2%, respectively. Moreover, the result in test [5], in test [6], in test [7] and in test [8] was inactive.

As to `CCOC(=O)c1ccc(N2CCN(c3cc(C)ccc3C)CC2)c(NC(=O)Nc2ccc(Cl)c(Cl)c2)c1`, the growth inhibition in test [1] is 42%; in test [4] it was 100% (active). Further, the inhibition in test [2] is 7%; in test [3], -2%. Also, the result in test [5], in test [6], in test [7] and in test [8] was inactive.

On to `Cc1cc(CNCC2CCC(CNCCCc3ccccc3)CC2)ccc1O` (stereo not given), for which the figures for the growth inhibition in test [1] and in test [4] were 0% and 101% (active), respectively. For the same molecule, the inhibition is 25% in test [2] and 7% in test [3]. The outcome in test [5], in test [6], in test [7] and in test [8] was inactive.

For the molecule `O=c1sn(-c2csc3ccccc23)c2ccccc12`, the growth inhibition in test [1] was 54% (active); in test [4], 94% (active). Moreover, the inhibition is 14% in test [2] and -6% in test [3]. In addition, the outcome in test [5], in test [6], in test [7] and in test [8] was inactive.

Turning to `O=C(NCC1CCN(CCN2CCC(c3cn(CCO)c4ccccc34)CC2)CC1)c1ccc(-c2ccc(C(F)(F)F)cc2)cc1`, the growth inhibition was 100% (active) in test [1] and 101% (active) in test [4]. In addition, the inhibition in test [2] was 100% (active); in test [3] it was 0%. In addition, the outcome in test [5], in test [6], in test [7] and in test [8] was inactive.

Turning to `CCC1N=C(N)N=C(N)N1OCc1ccc(Cl)c(Cl)c1` (stereo not given), the growth inhibition in test [1] is 90% (active); in test [4], 93% (active). Moreover, the inhibition in test [2] is 54% (active); in test [3], -4%. Moreover, the result in test [5], in test [6], in test [7] and in test [8] was inactive.

Take `Cc1c(C(=O)[C@@H]2C[C@H]2CN2CCC(N3CCCC3)CC2)sc2ccccc12`: the growth inhibition in test [1] is 9%; in test [4] it was 94% (active). Also, the inhibition in test [2] was 16%; in test [3], 0%. For the same molecule, the result in test [5], in test [6], in test [7] and in test [8] was inactive.

In the case of `CCOC(=O)c1c(C)n(-c2ccccc2)c2ccc(OC(=O)c3ccc(S(=O)(=O)N(CC)CC)cc3)cc12`, the growth inhibition in test [1] was 63% (active); in test [4] it was 94% (active). Besides, the inhibition in test [2] is -6%; in test [3], -3%. In addition, the outcome in test [5], in test [6], in test [7] and in test [8] was inactive.
